Measurements published in PubChem BioAssay (EPA / NIEHS).
Results filed as inconclusive are left out. The source made the active and inactive calls. How the source made its calls: active means hit-call score of the fitted dose curve at least 0.9, where 1 is the maximum; inconclusive means response in the unintended direction; inactive means score below 0.9.

Biological target: rat Corticotropin Releasing Factor Receptor (CRF), Crhr1 (gene 58959) (UniProt P35353)
Assay: NVS_GPCR_rCRF: NovaScreen (NVS) G Protein-Coupled Receptor Assay for rat Corticotropin Releasing Factor Receptor (CRF) (AID 2283300)
Procedure: NVS_GPCR_rCRF is a biochemical, single-readout assay that uses extracted gene-proteins from Rat cortical membranes in a tissue-based cell-free assay. Measurements were taken 2 hours after chemical dosing in a 96-well plate.NVS_GPCR_rCRF is one of one assay component(s) measured or calculated from the NVS_GPCR_rCRF assay. It is designed to make measurements of radioligand binding, a form of binding reporter, as detected with scintillation counting signals by […] radiodetection technology.Data from the assay component NVS_GPCR_rCRF was analyzed into 1 assay endpoint. This assay endpoint, NVS_GPCR_rCRF, was analyzed in the positive analysis fitting direction relative to DMSO as the negative control and baseline of activity. Using a type of binding reporter, loss-of-signal activity can be used to understand changes in the binding as they relate to the gene Crhr1. Furthermore, this assay endpoint can be referred to as a primary readout, because the performed assay has only produced 1 assay endpoint. To generalize the intended target to other relatable targets, this assay endpoint is annotated to the gpcr intended target family, where the subfamily is secretin receptor.
(§1) Binding assays used specific radioligands (tritiated, iodinated) with non-radioactive competitive displacement ligands in agonist or antagonist protocols (as indicated) and various reference compounds and inhibitors to titrate specific binding to receptors and transporters. Most enzyme assays (CYPs, kinases, phosphatases, proteases, HDACs) used recombinant protein and specific substrates (fluorescence mostly, some colorimetric and radioactive) and inhibitors, followed by a biochemical separation of substrate and product. All assays for the biochemical HTS were initially run in duplicate at a single concentration (10 uM for CYP450 assays and 25 uM for all others). […] Each assay was run with positive and negative controls, and concurrent controls on every plate. The follow-up (secondary) screen tested active chemical-pairs in concentration series, as well as a few additional assays not tested in the primary screen, some selected negative inactives, and several cases re-run in the concentration series for confirmatory purposes.

Chain of rat Corticotropin Releasing Factor Receptor (CRF), Crhr1 (gene 58959) (P35353 whole entry, looked up): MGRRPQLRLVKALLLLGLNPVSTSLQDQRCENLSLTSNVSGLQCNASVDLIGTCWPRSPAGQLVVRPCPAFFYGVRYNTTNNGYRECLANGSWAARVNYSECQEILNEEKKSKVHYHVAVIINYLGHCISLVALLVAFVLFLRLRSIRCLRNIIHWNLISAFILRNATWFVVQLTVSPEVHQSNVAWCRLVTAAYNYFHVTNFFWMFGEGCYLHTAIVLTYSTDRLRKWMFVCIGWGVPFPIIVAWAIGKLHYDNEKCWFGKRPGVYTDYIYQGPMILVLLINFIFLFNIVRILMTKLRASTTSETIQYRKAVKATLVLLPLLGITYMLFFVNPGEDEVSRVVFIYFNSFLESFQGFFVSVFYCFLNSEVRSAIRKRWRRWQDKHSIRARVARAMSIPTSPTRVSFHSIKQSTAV

Row | SMILES | outcome
1 | CC(C)=CC1C(C(=O)OCN2C(=O)C3=C(CCCC3)C2=O)C1(C)C (configuration not stated) | inactive
2 | Cc1cc(C2CC2)nc(Nc2ccccc2)n1 | inactive
3 | C#CC(C)(C)NC(=O)c1cc(Cl)cc(Cl)c1 | inactive
4 | Nc1c(Cl)cc([N+](=O)[O-])cc1Cl | inactive

Biological target: Adra2b (gene 24174) (UniProt P19328)
Sequence (P19328 whole entry, looked up): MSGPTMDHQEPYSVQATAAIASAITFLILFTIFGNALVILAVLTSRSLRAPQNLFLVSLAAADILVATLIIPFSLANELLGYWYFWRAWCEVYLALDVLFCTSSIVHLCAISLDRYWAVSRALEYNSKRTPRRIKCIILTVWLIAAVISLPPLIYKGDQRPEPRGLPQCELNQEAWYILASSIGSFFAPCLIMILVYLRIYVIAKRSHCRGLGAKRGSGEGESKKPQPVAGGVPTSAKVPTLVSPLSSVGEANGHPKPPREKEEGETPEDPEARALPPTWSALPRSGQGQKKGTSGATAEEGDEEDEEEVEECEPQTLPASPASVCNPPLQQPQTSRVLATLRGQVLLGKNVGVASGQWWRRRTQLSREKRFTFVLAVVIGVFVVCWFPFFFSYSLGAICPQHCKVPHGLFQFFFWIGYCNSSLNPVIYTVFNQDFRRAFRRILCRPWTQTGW
Assay: NVS_GPCR_rmAdra2B: NovaScreen (NVS) G Protein-Coupled Receptor Assay for hybird cells Adrenergic, Alpha 2B Receptor (Adra2B) (AID 2283306)
In short: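 Compounds screened first at 25 uM in duplicate, with actives followed up in concentration-response; specific radioligand displacement from hybrid neuroglioma/blastoma cell membrane preparations measured by filter scintillation counting after 1 h, normalized to DMSO.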

Row | SMILES | AC50 | outcome
5 | C[Si](Cn1cncn1)(c1ccc(F)cc1)c1ccc(F)cc1 | 25 µM (active) | –
6 | CC[C@H](C)[C@H]1O[C@]2(C=C[C@@H]1C)C[C@@H]1C[C@@H](C/C=C(\C)[C@@H](O[C@H]3C[C@H](OC)[C@@H](O[C@H]4C[C@H](OC)[C@@H](NC)[C@H](C)O4)[C@H](C)O3)[C@@H](C)/C=C/C=C3\CO[C@@H]4[C@H](O)C(C)=C[C@@H](C(=O)O1)[C@]34O)O2 | 34.8 µM (active) | –
7 | COc1ccc(C(=CC(=O)N2CCOCC2)c2ccc(Cl)cc2)cc1OC | 11.7 µM (active) | –
8 | CCC(=O)Nc1ccc(Cl)c(Cl)c1 | – | inactive

Biological target: rat Neurotensin Receptor (NTS), Ntsr1 (gene 366274) (UniProt P20789)
Sequence (P20789 whole entry, looked up): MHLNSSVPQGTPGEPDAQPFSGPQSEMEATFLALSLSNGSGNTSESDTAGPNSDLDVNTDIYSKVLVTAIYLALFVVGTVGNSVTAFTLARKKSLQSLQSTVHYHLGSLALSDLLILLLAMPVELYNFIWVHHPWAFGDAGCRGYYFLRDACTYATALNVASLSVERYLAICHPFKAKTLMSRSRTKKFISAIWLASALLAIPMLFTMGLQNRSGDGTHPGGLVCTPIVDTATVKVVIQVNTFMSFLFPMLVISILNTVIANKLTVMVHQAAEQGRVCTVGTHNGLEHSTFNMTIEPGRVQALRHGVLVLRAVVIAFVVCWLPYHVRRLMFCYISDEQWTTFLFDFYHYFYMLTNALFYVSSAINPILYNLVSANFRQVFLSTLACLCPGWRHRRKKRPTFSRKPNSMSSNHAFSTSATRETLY
Assay: NVS_GPCR_rNTS: NovaScreen (NVS) G Protein-Coupled Receptor Assay for rat Neurotensin Receptor (NTS) (AID 2283308)
In short: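 Single-point duplicates at 25 uM, then concentration series to 50 uM max for hits, measured radioligand displacement on rat forebrain membrane preparations. Bound label counted by filtration scintillation at 1 h; signal loss relative to DMSO fitted.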

Row | SMILES | outcome
9 | S=C1NCCN1 | inactive
10 | CCCCSP(=O)(SCCCC)SCCCC | inactive
11 | CCOP(=O)(OCC)Oc1cc(C)nc(C(C)C)n1 | inactive
12 | C=C(C)[C@H]1Cc2c(ccc3c2O[C@@H]2COc4cc(OC)c(OC)cc4[C@@H]2C3=O)O1 | inactive
13 | CCOP(=S)(OCC)Oc1cc(C)nc(C(C)C)n1 | inactive
14 | CC1=NNC(=O)N(/N=C/c2cccnc2)C1 | inactive

Biological target: rat Neurokinin-1 Receptor (NK1), Tacr1 (gene 24807) (UniProt P14600)
Sequence (P14600 whole entry, looked up): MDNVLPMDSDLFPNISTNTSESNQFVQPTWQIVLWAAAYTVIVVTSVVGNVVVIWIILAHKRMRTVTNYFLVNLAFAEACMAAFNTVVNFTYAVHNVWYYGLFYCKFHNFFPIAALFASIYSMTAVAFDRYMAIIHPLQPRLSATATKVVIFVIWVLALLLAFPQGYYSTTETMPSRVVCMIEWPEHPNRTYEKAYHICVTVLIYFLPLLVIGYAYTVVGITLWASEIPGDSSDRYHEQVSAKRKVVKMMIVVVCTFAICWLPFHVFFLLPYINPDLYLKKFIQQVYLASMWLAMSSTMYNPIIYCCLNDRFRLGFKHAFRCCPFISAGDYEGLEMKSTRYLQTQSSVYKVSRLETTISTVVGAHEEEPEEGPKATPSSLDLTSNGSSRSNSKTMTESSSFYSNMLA
Assay: NVS_GPCR_rNK1: NovaScreen (NVS) G Protein-Coupled Receptor Assay for rat Neurokinin-1 Receptor (NK1) (AID 2283309)
Procedure: (§2) NVS_GPCR_rNK1 is a biochemical, single-readout assay that uses extracted gene-proteins from Rat submaxillary gland membranes in a tissue-based cell-free assay. Measurements were taken 1 hour after chemical dosing in a 48-well plate.NVS_GPCR_rNK1 is one of one assay component(s) measured or calculated from the NVS_GPCR_rNK1 assay. It is designed to make measurements of radioligand binding, a form of binding reporter, as detected with scintillation counting signals by Filter-based radiodetection technology.Data from the assay component NVS_GPCR_rNK1 was analyzed into 1 assay endpoint. This assay endpoint, NVS_GPCR_rNK1, was analyzed in the positive analysis fitting direction relative to DMSO as the negative control and baseline of activity. Using a type of binding reporter, loss-of-signal activity can be used to understand changes in the binding as they relate to the gene Tacr1. Furthermore, this assay endpoint can be referred to as a primary readout, because the performed assay has only produced 1 assay endpoint. To generalize the intended target to other relatable targets, this assay endpoint is annotated to the gpcr intended target family, where the subfamily is rhodopsin-like receptor.
as §1

Row | SMILES | outcome | AC50
15 | C[Si](Cn1cncn1)(c1ccc(F)cc1)c1ccc(F)cc1 | inactive | –
16 | CC[C@H](C)[C@H]1O[C@]2(C=C[C@@H]1C)C[C@@H]1C[C@@H](C/C=C(\C)[C@@H](O[C@H]3C[C@H](OC)[C@@H](O[C@H]4C[C@H](OC)[C@@H](NC)[C@H](C)O4)[C@H](C)O3)[C@@H](C)/C=C/C=C3\CO[C@@H]4[C@H](O)C(C)=C[C@@H](C(=O)O1)[C@]34O)O2 | – | 30.6 µM (active)
17 | COc1ccc(C(=CC(=O)N2CCOCC2)c2ccc(Cl)cc2)cc1OC | inactive | –
18 | FC(F)C(F)(F)OCC(Cn1cncn1)c1ccc(Cl)cc1Cl (configuration not stated) | inactive | –
19 | CCOP(=O)(OCC)Oc1cc(C)nc(C(C)C)n1 | inactive | –
20 | CSC1=N[C@@](C)(c2ccccc2)C(=O)N1Nc1ccccc1 | inactive | –
21 | CNC(=O)ON=C(C)SC | – | 44.1 µM (active)
22 | CCCOCC(=Nc1ccc(Cl)cc1C(F)(F)F)n1ccnc1 | inactive | –

Biological target: rat Neurokinin-3 Receptor (NK3), Tacr3 (gene 24808) (UniProt P16177)
Sequence (P16177 whole entry, looked up): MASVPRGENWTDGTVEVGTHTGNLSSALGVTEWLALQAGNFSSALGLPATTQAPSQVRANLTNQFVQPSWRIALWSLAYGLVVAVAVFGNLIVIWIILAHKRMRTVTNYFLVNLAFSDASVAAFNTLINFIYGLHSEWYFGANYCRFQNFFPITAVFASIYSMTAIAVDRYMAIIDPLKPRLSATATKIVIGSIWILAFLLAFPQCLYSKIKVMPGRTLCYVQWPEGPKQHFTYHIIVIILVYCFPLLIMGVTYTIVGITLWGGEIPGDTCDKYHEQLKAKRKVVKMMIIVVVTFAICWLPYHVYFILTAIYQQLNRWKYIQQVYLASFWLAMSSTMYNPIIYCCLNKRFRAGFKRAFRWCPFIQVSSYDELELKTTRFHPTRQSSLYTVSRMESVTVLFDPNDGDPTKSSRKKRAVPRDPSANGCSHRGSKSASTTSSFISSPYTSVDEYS
Assay: NVS_GPCR_rNK3: NovaScreen (NVS) G Protein-Coupled Receptor Assay for rat Neurokinin-3 Receptor (NK3) (AID 2283310)
In short: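 Filter-based radioligand displacement on rat cortex membrane preparations, read by scintillation 2 h post-dose. Chemicals first tested in duplicate at 25 uM; actives followed up in concentration series with a 50 uM maximum.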

Row | SMILES | outcome
23 | C[Si](Cn1cncn1)(c1ccc(F)cc1)c1ccc(F)cc1 | inactive
24 | CCOP(=O)(NC(C)C)Oc1ccc(SC)c(C)c1 (configuration not stated) | inactive
25 | CCCOCC(=Nc1ccc(Cl)cc1C(F)(F)F)n1ccnc1 | inactive

Biological target: rat Somatostatin Receptor (SST), Sstr1 (gene 25033) (UniProt P28646)
Sequence (P28646 whole entry, looked up): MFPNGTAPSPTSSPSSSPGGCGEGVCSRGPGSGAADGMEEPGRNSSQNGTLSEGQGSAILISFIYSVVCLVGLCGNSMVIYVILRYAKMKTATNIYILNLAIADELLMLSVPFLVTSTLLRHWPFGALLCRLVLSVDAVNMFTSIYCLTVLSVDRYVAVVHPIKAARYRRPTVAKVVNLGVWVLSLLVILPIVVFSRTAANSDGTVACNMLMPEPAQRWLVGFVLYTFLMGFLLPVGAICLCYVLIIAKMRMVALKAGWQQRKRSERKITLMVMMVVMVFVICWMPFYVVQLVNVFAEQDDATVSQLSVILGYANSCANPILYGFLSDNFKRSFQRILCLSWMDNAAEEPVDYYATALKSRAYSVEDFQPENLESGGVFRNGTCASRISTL
Assay: NVS_GPCR_rSST: NovaScreen (NVS) G Protein-Coupled Receptor Assay for rat Somatostatin Receptor (SST) (AID 2283314)
Procedure: as §2, with “NVS_GPCR_rSST” for “NVS_GPCR_rNK1”, “forebrain” for “submaxillary gland”, “96-well plate.NVS_GPCR_rSST” for “48-well plate.NVS_GPCR_rNK1”, “NVS_GPCR_rSST,” for “NVS_GPCR_rNK1,”, “Sstr1.” for “Tacr1.”
Binding assays used specific radioligands (tritiated, iodinated) with non-radioactive competitive displacement ligands in agonist or antagonist protocols (as indicated) and various reference compounds and inhibitors to titrate specific binding to receptors and transporters. Most enzyme assays (CYPs, kinases, phosphatases, proteases, HDACs) used recombinant protein and specific substrates (fluorescence mostly, some colorimetric and radioactive) and inhibitors, followed by a biochemical separation of substrate and product. All assays for the biochemical HTS were initially run in duplicate at a single concentration (10 uM for CYP450 assays and 25 uM for all others). […]

Row | SMILES | AC50 | outcome
26 | CC[C@H](C)[C@H]1O[C@]2(C=C[C@@H]1C)C[C@@H]1C[C@@H](C/C=C(\C)[C@@H](O[C@H]3C[C@H](OC)[C@@H](O[C@H]4C[C@H](OC)[C@@H](NC)[C@H](C)O4)[C@H](C)O3)[C@@H](C)/C=C/C=C3\CO[C@@H]4[C@H](O)C(C)=C[C@@H](C(=O)O1)[C@]34O)O2 | 2.49 µM (active) | –
27 | CC(C)=CC1C(C(=O)OCN2C(=O)C3=C(CCCC3)C2=O)C1(C)C (configuration not stated) | – | inactive
28 | N#CSCSC#N | – | inactive

Biological target: rat Opioid Receptor, Non-selective Binding, Oprm1 (gene 25601) (UniProt P33535)
Sequence (P33535 whole entry, looked up): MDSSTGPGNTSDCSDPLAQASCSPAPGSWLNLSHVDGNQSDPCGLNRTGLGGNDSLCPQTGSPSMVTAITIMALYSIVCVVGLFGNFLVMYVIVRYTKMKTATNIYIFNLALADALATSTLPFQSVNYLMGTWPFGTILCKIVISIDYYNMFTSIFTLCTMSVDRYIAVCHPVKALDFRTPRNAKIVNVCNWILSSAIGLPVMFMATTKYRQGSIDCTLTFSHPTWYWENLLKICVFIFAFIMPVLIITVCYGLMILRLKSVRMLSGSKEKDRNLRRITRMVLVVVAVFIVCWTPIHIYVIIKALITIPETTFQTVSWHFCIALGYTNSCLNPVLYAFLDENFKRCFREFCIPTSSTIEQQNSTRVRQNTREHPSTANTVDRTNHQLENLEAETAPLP
Assay: NVS_GPCR_rOpiate_NonSelective: NovaScreen (NVS) G Protein-Coupled Receptor Assay for rat Opioid Receptor, Non-selective Binding (AID 2283318)
In short: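 Filter-based radioligand displacement using rat forebrain membrane preparations, measured 1.5 h post-dosing. Single-concentration duplicate screen at 25 uM, follow-up in concentration series; activity taken as signal loss relative to DMSO.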

Row | SMILES | outcome | AC50
29 | C[Si](Cn1cncn1)(c1ccc(F)cc1)c1ccc(F)cc1 | inactive | –
30 | CC[C@H](C)[C@H]1O[C@]2(C=C[C@@H]1C)C[C@@H]1C[C@@H](C/C=C(\C)[C@@H](O[C@H]3C[C@H](OC)[C@@H](O[C@H]4C[C@H](OC)[C@@H](NC)[C@H](C)O4)[C@H](C)O3)[C@@H](C)/C=C/C=C3\CO[C@@H]4[C@H](O)C(C)=C[C@@H](C(=O)O1)[C@]34O)O2 | inactive | –
31 | COc1ccc(C(=CC(=O)N2CCOCC2)c2ccc(Cl)cc2)cc1OC | inactive | –
32 | CC(C)=CC1C(C(=O)OCN2C(=O)C3=C(CCCC3)C2=O)C1(C)C (configuration not stated) | inactive | –
33 | CCCOCC(=Nc1ccc(Cl)cc1C(F)(F)F)n1ccnc1 | – | 12.1 µM (active)

System: NCBI gene 24521
Assay: NVS_IC_rKATPCh: NovaScreen (NVS) Ion Channel Assay for rat Potassium Channel, ATP-Sensitive (KATPCh) (AID 2283319)
In short: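 Primary duplicate screen at 25 uM, then singleton concentration series to 50 uM maximum, in a rat cortex membrane radioligand displacement assay. Binding measured by filtration and scintillation 2 h post-dose; DMSO baseline.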

Row | SMILES | outcome
34 | COc1ccc(C(=CC(=O)N2CCOCC2)c2ccc(Cl)cc2)cc1OC | inactive
35 | COP(=O)(OC)OC(Br)C(Cl)(Cl)Br (configuration not stated) | inactive
36 | CC1=NNC(=O)N(/N=C/c2cccnc2)C1 | inactive

System: not listed separately
Assay: NVS_IC_rCaDHPRCh_L: NovaScreen (NVS) Ion Channel Assay for rat Calcium Channel, Type L, Dihydropyridine Site (CaDHPRCh_L) (AID 2283320)
In short: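 Rat cortex membrane preparation; dihydropyridine-site radioligand displacement read 1 h post-dose by filtration and scintillation. Primary single-point screen 25 uM in duplicate, then concentration series to 50 uM maximum; DMSO as negative control.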

Row | SMILES | AC50 | outcome
37 | C[Si](Cn1cncn1)(c1ccc(F)cc1)c1ccc(F)cc1 | 25.7 µM (active) | –
38 | CC[C@H](C)[C@H]1O[C@]2(C=C[C@@H]1C)C[C@@H]1C[C@@H](C/C=C(\C)[C@@H](O[C@H]3C[C@H](OC)[C@@H](O[C@H]4C[C@H](OC)[C@@H](NC)[C@H](C)O4)[C@H](C)O3)[C@@H](C)/C=C/C=C3\CO[C@@H]4[C@H](O)C(C)=C[C@@H](C(=O)O1)[C@]34O)O2 | 4.83 µM (active) | –
39 | COc1ccc(C(=CC(=O)N2CCOCC2)c2ccc(Cl)cc2)cc1OC | – | inactive
40 | FC(F)C(F)(F)OCC(Cn1cncn1)c1ccc(Cl)cc1Cl (configuration not stated) | 12.6 µM (active) | –
41 | CC(C)=CC1C(C(=O)OCN2C(=O)C3=C(CCCC3)C2=O)C1(C)C (configuration not stated) | 38.2 µM (active) | –
42 | CCCOCC(=Nc1ccc(Cl)cc1C(F)(F)F)n1ccnc1 | – | inactive
